Data published in PubChem BioAssay (Tox21).
Results filed as inconclusive are left out. Active and inactive are the calls of the source. Unless noted, calls come from the whole dose curve; as a rule, active = well fitted curve in the direction sought with a large enough effect in the repeat runs; inconclusive = weak or mixed curves; inactive = no such curve, though single readings can be large; an effect the other way counts as inactive or inconclusive.

Legend:
[1] = qHTS assay for small molecule agonists of the p53 signaling pathway (AID 651631; calls by dose curve; note: nearly all actives have a fitted effect of over 15% in size)
In short: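 p53RE-bla HCT-116 cells; compounds 16 h, 37 °C; LiveBLAzer B/G FRET substrate 2 h RT; fluorescence intensity read-out, qHTS format.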

[2] = qHTS assay for small molecules that induce genotoxicity in human embryonic kidney cells expressing luciferase-tagged ATAD5 (AID 651632); note: nearly all actives have a fitted effect of over 15% in size
In short: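 Luminescence read-out: after 16 hr compound exposure at 37C, ATAD5-luciferase HEK293T cells received Amplite, 30 min RT, then CCD imaging. A rise in signal marks genotoxic stress.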

[3] = qHTS assay for small molecule agonists of the p53 signaling pathway - cell viability (AID 651633; calls by dose curve;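 note: p53RE-bla HCT reporter cells with a stable beta-lactamase p53 reporter; series mostly up to about 83 µM; nearly all actives have a fitted effect of over 30% in size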)
In short: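 Viability counter-read: CellTiter-Glo luminescence (30 min, room temperature) in the same p53RE-bla plates. These plates had been exposed to compounds for 16 h at 37 C.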

[4] = qHTS assay for small molecule disruptors of the mitochondrial membrane potential - cell viability (AID 720634; calls by dose curve;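 note: human HepG2 liver cancer cells; series mostly up to about 83 µM; nearly all actives have a fitted effect of over 20% in size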)
In short: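 Luminescence from CellTiter-Glo (ATP content) gave viability in HepG2 cells, read in the same wells as the MMP dye assay after 1 hr compound exposure at 37 C.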

[5] = qHTS assay to test for compound auto fluorescence at 590 nm (red) in HepG2 cells (AID 720674)
In short: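 We screened compounds on adherent HepG2 cells, incubating them for an hour at 37 C in 5% CO2 before reading emission at 590 nm under 540 nm excitation; values reflect equivalence to Rose Bengal sodium fluorescence.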

[6] = qHTS assay to test for compound auto fluorescence at 535 nm (green) in HepG2 cells (AID 720675)
[7] = qHTS assay to test for compound auto fluorescence at 460 nm (blue) in HEK293 cells (AID 720678)
In short: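 Blue-channel (Ex/Em 405/460 nm) intensity measured in HEK293 cultures after overnight compound exposure at 37C; signal expressed relative to triamterene. Cells plated 2,000 per well in 10% dialyzed FBS medium and allowed 4-5 hr to attach.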

[8] = qHTS assay to test for compound auto fluorescence at 590 nm (red) in HEK293 cells (AID 720679)
In short: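 Red-channel autofluorescence (Ex/Em 540/590 nm; Rose Bengal sodium reference) was measured after overnight 37C, 5% CO2 exposure of attached HEK293 cells, 2,000 per well in medium with 10% dialyzed FBS.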

[9] = qHTS assay to test for compound auto fluorescence at 535 nm (green) in HEK293 cells (AID 720680)
[10] = qHTS assay to test for compound auto fluorescence at 460 nm (blue) in HEK293 cell free culture (AID 720681)
In short: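 Blue fluorescence (Ex 405/Em 460 nm, triamterene-equivalent) was read immediately after pin transfer of compound or DMSO into medium (DMEM, 10% FBS) without cells.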

[11] = qHTS assay to test for compound auto fluorescence at 535 nm (green) in HEK293 cell free culture (AID 720682)
In short: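 Cell-free medium (DMEM, 10% FBS) receives compound or DMSO by pintool. Plate read directly at Ex 485/Em 535 nm. Signal converted to fluorescein equivalency.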

[12] = qHTS assay to test for compound auto fluorescence at 590 nm (red) in HEK293 cell free culture (AID 720683)
In short: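 Red-channel autofluorescence of compounds in culture medium (DMEM, 10% FBS), no cells, measured at 540/590 nm. Rose Bengal sodium is the reference fluorophore for equivalence.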

[13] = qHTS assay to test for compound auto fluorescence at 590 nm (red) in HepG2 cell free culture (AID 720684)
In short: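 No cells present: MEM + 10% FBS only. Compound pinned in, red label read (540/590 nm). Activity = fluorescence equivalent to Rose Bengal sodium.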

[14] = qHTS assay to test for compound auto fluorescence at 460 nm (blue) in HepG2 cell free culture (AID 720685)
In short: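 Cell-free plates of MEM plus 10% FBS received 23 nL compound or DMSO vehicle; blue-channel (405/460 nm) intensity scored against triamterene as reference fluorophore.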

[15] = qHTS assay to test for compound auto fluorescence at 535 nm (green) in HepG2 cell free culture (AID 720686)
[16] = qHTS assay to test for compound auto fluorescence at 460 nm (blue) in HepG2 cells (AID 720687)
In short: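 Blue-channel autofluorescence (Ex/Em 405/460 nm, triamterene-equivalent) was measured after 1 hr compound exposure at 37 C, 5% CO2. Cells were HepG2, plated overnight at 37 C in MEM plus 10% FBS.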

[17] = target: Glucocorticoid receptor (Homo sapiens) (UniProt P04150); experiment: qHTS assay to identify small molecule agonists of the glucocorticoid receptor (GR) signaling pathway (AID 720691; active = well fitted activation curve with a large enough effect in the signal ratio in the repeat runs, not every such curve was filed as active; the % refers to the signal ratio)
Sequence of Glucocorticoid receptor (Homo sapiens) (P04150 whole entry, looked up): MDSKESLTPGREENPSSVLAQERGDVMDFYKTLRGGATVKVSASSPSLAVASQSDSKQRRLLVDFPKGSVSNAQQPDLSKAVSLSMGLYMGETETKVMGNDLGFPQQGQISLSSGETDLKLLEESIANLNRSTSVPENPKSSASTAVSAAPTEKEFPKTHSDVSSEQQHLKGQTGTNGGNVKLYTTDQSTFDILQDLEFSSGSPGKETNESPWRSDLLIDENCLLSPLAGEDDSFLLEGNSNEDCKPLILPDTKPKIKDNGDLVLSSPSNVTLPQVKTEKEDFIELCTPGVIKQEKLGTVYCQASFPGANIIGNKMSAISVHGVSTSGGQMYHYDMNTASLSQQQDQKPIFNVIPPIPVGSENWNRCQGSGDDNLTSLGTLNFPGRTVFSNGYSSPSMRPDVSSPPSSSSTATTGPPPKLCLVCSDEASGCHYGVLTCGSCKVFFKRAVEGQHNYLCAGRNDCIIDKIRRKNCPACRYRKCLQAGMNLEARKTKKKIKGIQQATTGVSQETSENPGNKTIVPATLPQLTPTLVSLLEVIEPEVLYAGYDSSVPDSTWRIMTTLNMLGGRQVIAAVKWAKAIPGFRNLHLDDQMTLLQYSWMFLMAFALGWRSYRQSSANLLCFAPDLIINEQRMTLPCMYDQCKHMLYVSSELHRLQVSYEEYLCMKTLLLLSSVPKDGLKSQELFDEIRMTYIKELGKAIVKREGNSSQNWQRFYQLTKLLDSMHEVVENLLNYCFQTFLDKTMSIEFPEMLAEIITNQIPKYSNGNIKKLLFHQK
In short: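 HeLa GR-bla reporter line; cells pre-incubated 4 h, compound in DMSO 18 h at 37 C; LiveBLAzer B/G FRET substrate 2 h RT; fluorescence intensity read-out.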

[18] = qHTS assay for small molecules that induce genotoxicity in human embryonic kidney cells expressing luciferase-tagged ATAD5 - cell viability (AID 651634; calls by dose curve; note: nearly all actives have a fitted effect of over 25% in size)
In short: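 HEK293T ATAD5-luc cells, 2,000/well; compound 15.5 hr, 37C/5% CO2; CellTiter-Fluor 30 min, 37C; fluorescence read.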

[19] = qHTS assay for small molecule disruptors of the mitochondrial membrane potential (AID 720635); note: potency is the fitted concentration of half-maximal effect
In short: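 Mitochondrial membrane potential tracked with Mito-MPS dye, red aggregates (ex 540/em 590 nm) against green monomers (ex 490/em 535 nm). Compound treatment 1 hr at 37C, dye 30 min in HepG2.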

[20] = target: Glucocorticoid receptor (Homo sapiens) (UniProt P04150); experiment: qHTS assay to identify small molecule antagonists of the glucocorticoid receptor (GR) signaling pathway (AID 720692; active = well fitted inhibition curve with a large enough effect in the signal ratio in the repeat runs, not every such curve was filed as active; the % refers to the signal ratio)
In short: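 Read-out: beta-lactamase FRET substrate fluorescence, 2 h at room temperature, in HeLa cells stably carrying a GRE-driven bla reporter. Compounds were co-incubated with 5 nM dexamethasone agonist (final) for 18 h at 37 C.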

Measured: Potency

CCCCCCC(CO)CCCC (stereo not drawn)
inactive: [1] | [2] | [3] | [4] | [5] | [6] | [7] | [8] | [9] | [10] | [11] | [12] | [13] | [14] | [15] | [16] | [17]

O=C(O)CCC(=O)OC[C@@H](NC(=O)C(Cl)Cl)[C@H](O)c1ccc([N+](=O)[O-])cc1
inactive: [1] | [3] | [18] | [4] | [19] | [5] | [6] | [7] | [8] | [9] | [10] | [11] | [12] | [13] | [14] | [15] | [16] | [17] | [20]

Cc1ccc2c(c1[N+](=O)[O-])C(=O)c1ccccc1C2=O
active: [19] 1.2 µM
inactive: [2] | [3] | [18] | [4] | [5] | [6] | [7] | [8] | [9] | [10] | [11] | [12] | [14] | [15] | [16]

Nc1c(Cl)cc(Cl)cc1[N+](=O)[O-]
inactive: [1] | [2] | [3] | [4] | [5] | [6] | [7] | [9] | [10] | [11] | [12] | [13] | [14] | [15] | [16]

CC(C)COC(=O)COc1cc(Cl)c(Cl)cc1Cl
inactive: [1] | [2] | [3] | [4] | [5] | [6] | [7] | [8] | [10] | [11] | [12] | [13] | [14] | [15] | [16] | [17]

CCN(CC)c1cccc(O)c1
inactive: [2] | [3] | [18] | [4] | [5] | [6] | [7] | [8] | [9] | [10] | [11] | [12] | [14] | [15] | [16] | [17] | [20]

CCCCCCCCCCCCCCCC(=O)OCC
inactive: [2] | [3] | [18] | [4] | [5] | [6] | [7] | [8] | [9] | [10] | [11] | [12] | [13] | [14] | [15] | [16] | [17] | [20]
